Here are results for ten molecules from PubChem BioAssay.

The nature of assay [1]: resazurin metabolic signal in HepG2 cells – cell-based, resazurin fluorescence, 24 h, PK04 Diversity Set, profiling panel (AID 1172). Note: test concentration not given here. The conditions noted are these: HepG2 viability, higher = more signal. (In general: Alamar Blue is a resazurin reagent that responds to reducing activity.)
The nature of assay [2]: budding yeast growth changes without added modifier – OD600, strain BY4716, 24 h, basal condition, primary screen (AID 1173). The conditions noted are these: S. cerevisiae BY4716 growth, OD600, 24 h; higher = more signal, called active from +8 up or from −8 down.
Assay [3] is described as follows: viability profiling in MM1S myeloma cells – cell-based, resazurin fluorescence, basal, 24 h, PK04 Diversity Set, profiling panel (AID 1174).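 Note: MM1S multiple myeloma cell line; test concentration not given here.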 The following applies: higher = more signal, called active from +8 up or from −8 down.
Assay [4] concerns the target Dihydroorotate dehydrogenase (quinone), mitochondrial (Plasmodium falciparum (isolate 3D7)) (UniProt Q08210). The experiment in a line: inhibition of P. falciparum DHODH – biochemical, C-terminal His tag, absorbance 600 nm, primary screen (AID 1175).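 Note: recombinant parasite enzyme with a five histidine tag at its C terminus; test concentration not given here.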 The conditions noted are these: PfDHODH enzyme, DCIP absorbance 600 nm; higher = more signal, called active from +8 up or from −8 down.

A short description of assay [5]: inhibition of PAO1 biofilm formation – strain PAO1, LB-PBS medium, absorbance 600 nm, primary screen (AID 1176). Note: test concentration not given here. The following applies: P. aeruginosa PAO1 growth/biofilm, A600, 12 h; higher = more signal.
The nature of assay [6]: growth modulation of vineyard yeast isolate – strain RM11-1a, OD600, basal, 24 h, primary screen (AID 1177).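 Note: cultures grown under basal conditions with no added stressor; test concentration not given here.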 The conditions noted are these: S. cerevisiae RM11-1a growth, OD600, 24 h; higher = more signal, called active from +8 up or from −8 down.
Assay [7] can be described thus: growth of efflux-deficient E. coli DRC39 – strain DRC39, OD650, 24 h, E. coli filamentation inducers, primary screen (AID 1178).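 Note: growth measured as culture turbidity by optical density at 650 nm; test concentration not given here.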 The following applies: E. coli DRC39 acrAB, higher = more signal, called active from +8 up or from −8 down.
Assay [8] can be described thus: growth of efflux-deficient E. coli DRC39 – strain DRC39, OD650, 48 h, E. coli filamentation inducers, primary screen (AID 1179).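 Note: screen aims at cell division blockers that make cells filament.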 The following applies: E. coli DRC39 delta-acrAB growth, higher = more signal, called active from +8 up or from −8 down.
Assay [9] in a line: viability profiling in RPMI8226 myeloma cells – cell-based, resazurin fluorescence, basal, 24 h, PK04 Diversity Set, profiling panel (AID 1180).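 Note: RPMI8826 multiple myeloma cell line at 5000 cells per well; test concentration not given here.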 The conditions noted are these: higher = more signal.
In assay [10] the target is E3 ubiquitin-protein ligase XIAP (Homo sapiens) (UniProt P98170). The experiment in a line: small molecules binding XIAP protein – biophysical, small-molecule microarray, fluorescence 635 nm, primary screen (AID 1181).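 Note: score merges 667 nm emission and signal to noise over triplicate slides.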 The conditions noted are these: higher = more signal.

Active and inactive are the calls of the source. Unless noted, the rule behind the calls is not given here.

Chain of E3 ubiquitin-protein ligase XIAP (Homo sapiens) (P98170 whole entry, looked up): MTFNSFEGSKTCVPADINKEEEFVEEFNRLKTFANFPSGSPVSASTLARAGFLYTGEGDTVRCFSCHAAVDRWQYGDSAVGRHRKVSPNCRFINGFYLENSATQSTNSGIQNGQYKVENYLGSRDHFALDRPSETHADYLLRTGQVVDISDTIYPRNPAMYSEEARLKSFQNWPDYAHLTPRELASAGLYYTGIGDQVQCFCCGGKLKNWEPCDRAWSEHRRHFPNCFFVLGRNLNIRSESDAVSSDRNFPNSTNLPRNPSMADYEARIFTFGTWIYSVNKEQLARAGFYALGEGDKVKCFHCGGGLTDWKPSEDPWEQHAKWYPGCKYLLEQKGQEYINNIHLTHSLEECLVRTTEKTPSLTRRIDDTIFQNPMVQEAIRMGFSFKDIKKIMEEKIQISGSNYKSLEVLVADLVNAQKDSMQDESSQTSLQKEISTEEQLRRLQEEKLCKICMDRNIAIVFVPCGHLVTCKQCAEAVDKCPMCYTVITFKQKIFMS
Chain of Dihydroorotate dehydrogenase (quinone), mitochondrial (Plasmodium falciparum (isolate 3D7)) (Q08210 whole entry, looked up): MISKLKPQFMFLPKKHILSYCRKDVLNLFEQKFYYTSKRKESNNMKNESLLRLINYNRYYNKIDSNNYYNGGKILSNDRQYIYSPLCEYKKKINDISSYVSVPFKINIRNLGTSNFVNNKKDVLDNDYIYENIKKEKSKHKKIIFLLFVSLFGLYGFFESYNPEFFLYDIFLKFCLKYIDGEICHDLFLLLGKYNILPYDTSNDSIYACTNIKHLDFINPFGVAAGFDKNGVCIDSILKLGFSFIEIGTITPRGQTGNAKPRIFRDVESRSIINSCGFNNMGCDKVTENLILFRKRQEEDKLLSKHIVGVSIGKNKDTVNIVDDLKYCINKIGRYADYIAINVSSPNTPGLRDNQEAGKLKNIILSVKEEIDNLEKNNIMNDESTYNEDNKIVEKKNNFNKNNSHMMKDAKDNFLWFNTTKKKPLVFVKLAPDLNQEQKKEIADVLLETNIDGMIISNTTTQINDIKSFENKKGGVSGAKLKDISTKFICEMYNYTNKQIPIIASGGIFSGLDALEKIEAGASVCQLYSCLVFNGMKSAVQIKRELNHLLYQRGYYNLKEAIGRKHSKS

For the molecule `O=C(c1ccccc1)N1Cc2ccccc2C[C@@]2(N=C(c3ccc(OCCCO)cc3)O[C@H]2c2ccccc2)C1=O`, the z-score in assay [1] was -1.51; in assay [2], 0.728 (inactive); in assay [3] it was -3.22 (inactive); in assay [5], 1.49 (inactive); in assay [6] it was 1.39 (inactive); in assay [7], 0.0557 (inactive). The z-score is -0.469 (inactive) in [8] and -3.73 in assay [9]. For the same molecule, the composite z-score in assay [4] was 0.23 (inactive); in [10], 0.0797.

On to `Cc1ccc(S[C@]2(C(=O)NC(C)C)CC(=O)N(Cc3ccccc3)[C@@H]2c2ccc(CO)cc2I)cc1`, for which the z-score in [1] is -0.885; in assay [2] it was -2.23 (inactive); in [3], -3.48 (inactive); in assay [5], 0.003 (inactive); in [6], -0.101 (inactive); in assay [7], -0.0759 (inactive). Further, the z-score is 0.494 (inactive) in assay [8] and -2.8 in [9]. The composite z-score in assay [4] was -0.489 (inactive); in [10], 0.301.

For the molecule `CN(C)C(=O)[C@]1(CCS(=O)(=O)c2ccccc2)N=C(c2ccc(OCCCO)cc2)O[C@@H]1c1ccccc1CN=[N+]=[N-]`, the z-score is 1.46 in assay [1]; 0.705 (inactive) in assay [2]; 0.273 (inactive) in assay [3]; 0.743 (inactive) in assay [5]; 0.3 (inactive) in assay [6]; 0.293 (inactive) in [7]. Besides, the z-score in assay [8] is -0.373 (inactive); in [9], -0.0461. For the same molecule, the composite z-score is 0.37 (inactive) in assay [4] and 0.558 in assay [10].

Take `COC(=O)[C@H]1N=C(c2ccc(OCCCO)cc2)O[C@H]1c1ccccc1N=[N+]=[N-]`: the z-score in [1] is 0.249; in assay [2], -3.93 (inactive); in [3] it was -0.971 (inactive); in [5], 1.43 (inactive); in assay [6], 0.682 (inactive); in [7] it was 0.584 (inactive). Also, the z-score in assay [8] was -0.711 (inactive); in assay [9], 0.464. Further, the composite z-score was 0.556 (inactive) in assay [4] and -0.141 in assay [10].

In the case of `Cc1c(NC(=O)/C(C#N)=C/C=C/c2ccc([N+](=O)[O-])cc2)c(=O)n(-c2ccccc2)n1C`, the z-score in assay [1] is -0.559; in assay [2] it was -0.546 (inactive); in [3], 0.11 (inactive); in assay [5], -0.736 (inactive); in assay [6], -0.254 (inactive); in assay [7], -0.465 (inactive). For the same molecule, the z-score in [8] is -0.412 (inactive); in [9], 0.664. The results for the composite z-score in assay [4] and in assay [10] were 0.142 (inactive) and -0.0581, respectively.

As to `CCCN1C(=O)[C@@]2(c3ccc([N+](=O)[O-])cc3)CC(=O)N(C3CCCCC3)[C@@H]2c2ccc(CO)cc21`, the z-score in assay [1] is -0.225; in assay [2] it was 1.88 (inactive); in [3], -0.674 (inactive); in assay [5], 0.944 (inactive); in assay [6], 1.89 (inactive); in assay [7], 0.197 (inactive). Also, the z-score in assay [8] was -1.27 (inactive); in assay [9] it was -0.606. Moreover, the composite z-score in assay [4] was -24.3 (active); in assay [10], -0.0773.

Consider `CCCCCCc1nc(-c2ccc(OC)nc2)c(C)c2c1[Si](C(C)C)(C(C)C)OC2`, for which the z-score in [1] was 0.167; in [2], -0.121 (inactive); in [3], 1.86 (inactive); in assay [5] it was 0.444 (inactive); in assay [6], -0.745 (inactive); in assay [7] it was 0.746 (inactive). In addition, the z-score is -0.0026 (inactive) in assay [8] and 0.781 in [9]. For the same molecule, the results for the composite z-score in assay [4] and in assay [10] were -3 (inactive) and 0.128, respectively.

Take `Cc1ccc(S[C@]2(C(=O)NC3CC3)CC(=O)N(C3Cc4ccccc4C3)[C@@H]2c2ccc(CO)cc2I)cc1`: the z-score was -0.386 in [1]; -4.29 (inactive) in assay [2]; -2.54 (inactive) in assay [3]; 0.0493 (inactive) in [5]; 0.283 (inactive) in [6]; 0.112 (inactive) in assay [7]. Further, the z-score is -0.266 (inactive) in assay [8] and -1.24 in assay [9]. Besides, the results for the composite z-score in assay [4] and in assay [10] were 0.282 (inactive) and -0.174, respectively.

As to `C[C@@]1([C@@H](NS(=O)(=O)c2cccc3cccnc23)c2ccc(-c3ccccc3)cc2)C[C@H]1C1CCCCC1`, the z-score in [1] was -0.901; in assay [2], 0.944 (inactive); in assay [3], -2.58 (inactive); in assay [5], -0.0982 (inactive); in assay [6] it was 0.368 (inactive); in assay [7], -0.893 (inactive). Besides, the z-score was -0.882 (inactive) in assay [8] and -0.678 in assay [9]. Besides, the composite z-score in assay [4] is -0.554 (inactive); in assay [10] it was 0.553.

`[N-]=[N+]=NCc1ccccc1[C@H]1OC(c2ccc(OCCCO)cc2)=N[C@@]1(CCS(=O)(=O)c1ccccc1)C(=O)NCCN1CCOCC1`: the z-score in assay [1] was -0.152; in assay [2], 0.256 (inactive); in assay [3], 0.285 (inactive); in assay [5], 1.13 (inactive); in assay [6] it was -0.199 (inactive); in [7] it was -0.178 (inactive). Also, the figures for the z-score in [8] and in assay [9] were -0.35 (inactive) and 0.548, respectively. Also, the composite z-score in [4] is 0.12 (inactive); in assay [10], -0.115.
